Some test systems named below: T-47D breast; MDA-MB-435 melanoma; SW-620 colon; MCF7 breast; HCT-116 colon; HCC-2998 colon; KM12 colon.
Assay in all cases: NCI-60 one-dose screen, 48 h (100 = growth as untreated, 0 = no growth, -100 = all killed)
Common to all, as to conditions: 10 µM unless noted

This passage reports growth results from PubChem BioAssay (NCI).

Compounds without any hit were thinned out: in the full panel of roughly 83,000, 20% have a hit.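 Treatment: one concentration, 48 hours, 96-well format. Scoring: percent growth, with anything below 10 considered active.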 A number with no mark means an inactive call. The source made the active and inactive calls.

Regarding `S=c1nc2oc(-c3ccccc3)c(-c3ccccc3)c2c(/N=C\c2ccco2)[nH]1`, the growth with T-47D breast was 65.9%; in the assay on MDA-MB-435 melanoma, 108%; with SW-620 colon, 101%; in the assay with MCF7 breast, 93.1%; with HCT-116 colon, 84.4%; in the assay with HCC-2998 colon, 109%. In addition, the growth with KM12 colon was 94.1%.
With `Cc1n[nH]c2ccc(Br)cc2c1=O`, the growth in the assay on T-47D breast was 94.6%; with MDA-MB-435 melanoma, 107%; in the assay with SW-620 colon, 113%; with MCF7 breast it was 108%; in the assay with HCT-116 colon, 98.7%; in the assay with HCC-2998 colon, 107%.
In the case of `COc1ccc(/C=C/C(=O)c2ccc(NC(=O)CSc3nc4c([nH]3)c(=O)n(C)c(=O)n4C)cc2)cc1OC`, the growth with T-47D breast was 76.9%; in the assay with MDA-MB-435 melanoma, 88.5%; in the assay on SW-620 colon, 96.2%; in the assay with MCF7 breast, 40.7%; in the assay on HCT-116 colon, 59.3%; in the assay on HCC-2998 colon, 75.9%. In addition, in the assay with KM12 colon, the growth was 72.3%.
For `COc1ccc(C#Cc2ccc(=O)oc2-c2cc(OC)c(OC)c(OC)c2)cc1O`, the growth is 45.2% in the assay with T-47D breast; 0.895% (active) in the assay with MDA-MB-435 melanoma; 31.2% with SW-620 colon; 16% in the assay with MCF7 breast; 14.9% in the assay with HCT-116 colon; 9.46% (active) in the assay with HCC-2998 colon.
As to `Cc1ccc(S(=O)(=O)Oc2ccc3sc4cccc(NCCN(C)C)c4c(=O)c3c2)cc1`, the growth in the assay on T-47D breast was -69.8% (active); in the assay with MDA-MB-435 melanoma, -96.3% (active); in the assay with SW-620 colon, -92.4% (active); with MCF7 breast it was -86.7% (active); in the assay on HCT-116 colon, -82.9% (active); with HCC-2998 colon it was -96.7% (active). Besides, in the assay on KM12 colon, the growth is -85% (active).
As for `CCN(CC)CCCN1C(=O)c2c(c(C)c3c(oc4ccc(O)cc43)c2C)C1=O`, the growth in the assay on T-47D breast was 87.2%; in the assay on MDA-MB-435 melanoma, 93.4%; in the assay on SW-620 colon, -37% (active); in the assay on MCF7 breast, 65.8%; with HCT-116 colon, -77.9% (active); in the assay on HCC-2998 colon it was 67%. The growth in the assay on KM12 colon is 70.7%.
In the case of `O=C(CCCCCCN1CC(=O)N2[C@H](c3ccc(Cl)cc3)c3[nH]c4ccccc4c3C[C@@H]2C1=O)NO`, the growth with T-47D breast was 25.9%; in the assay with MDA-MB-435 melanoma, 43.2%; in the assay on SW-620 colon, 35.4%; in the assay with MCF7 breast, 48%; in the assay with HCT-116 colon, 24.7%; with HCC-2998 colon, 82.3%. The growth in the assay with KM12 colon is 80.3%.
In the case of `COc1ccc(-c2ccc(-c3ccc(C(=N)N)nc3)s2)cc1Cl`, the growth was -28.6% (active) in the assay on T-47D breast; -90.3% (active) in the assay on MDA-MB-435 melanoma; -79.8% (active) in the assay with SW-620 colon; -70% (active) in the assay on MCF7 breast; -65.5% (active) with HCT-116 colon; -43.8% (active) with HCC-2998 colon. Besides, the growth with KM12 colon was -86% (active).
Consider `C=C1C(=O)O[C@H]2[C@H]1CC/C(COC(=O)c1ccc(C(=O)O)s1)=C\CC[C@@]1(C)O[C@@H]21`, for which the growth in the assay with T-47D breast is 43%; in the assay on MDA-MB-435 melanoma, 11.7%; in the assay on SW-620 colon it was 4.69% (active); in the assay on MCF7 breast, 13%; in the assay with HCT-116 colon, 11.4%; in the assay with HCC-2998 colon it was 61.6%.
For `O=C1/C(=C\c2ccccn2)c2ccccc2N1c1c(Cl)cccc1Cl`, the growth with T-47D breast was 4.47% (active); in the assay on MDA-MB-435 melanoma, -5.05% (active); in the assay with SW-620 colon it was -56.9% (active); in the assay on MCF7 breast it was 2.29% (active); in the assay with HCT-116 colon, -94.4% (active); in the assay with HCC-2998 colon, -82.1% (active). Besides, in the assay with KM12 colon, the growth is -2.11% (active).
As to `Cc1nc2ccccc2c(/C=C/c2ccccc2)c1C(=O)/C=C/c1ccccc1`, the growth is 15.6% with T-47D breast; -17.2% (active) in the assay on MDA-MB-435 melanoma; -65.6% (active) with SW-620 colon; 17% in the assay on MCF7 breast; -43% (active) in the assay on HCT-116 colon; 31.6% with HCC-2998 colon. The growth in the assay on KM12 colon is 11.6%.
As to `COc1ccc(/C(C)=C(/c2ccc(OCCCN(C)C)cc2)c2ccc(OC(=O)c3ccccc3)cc2)cc1`, the growth with T-47D breast is 49.7%; in the assay on MDA-MB-435 melanoma it was 85%; in the assay with SW-620 colon, 88.8%; in the assay with MCF7 breast, 31%; with HCT-116 colon, 48.6%; in the assay with HCC-2998 colon, 88.3%. For the same compound, in the assay with KM12 colon, the growth was 75.2%.
Regarding `S=C(c1ccc2c(c1)OCO2)N1CCN(c2cccc(Cl)c2)CC1`, the growth in the assay with T-47D breast was 11.6%; in the assay with MDA-MB-435 melanoma it was -37.7% (active); in the assay with SW-620 colon it was 4.12% (active); with MCF7 breast it was -0.55% (active); with HCT-116 colon, 13.7%; in the assay with HCC-2998 colon it was -13.1% (active). In the assay with KM12 colon, the growth was 12.6%.
Take `O=C1NC(=O)/C(=C/c2c(-c3ccccc3)nc3sc(COc4ccccc4)nn23)S1`: the growth with T-47D breast is 89.4%; in the assay on MDA-MB-435 melanoma, 102%; in the assay on SW-620 colon, 105%; in the assay on MCF7 breast, 83.5%; with HCT-116 colon, 89.3%; with HCC-2998 colon it was 107%. Further, the growth with KM12 colon is 100%.
Turning to `O=C1/C(=C2\SC(=S)N(C3CC3)C2=O)SC(=S)N1C1CC1`, the growth in the assay with T-47D breast is 94.6%; in the assay on MDA-MB-435 melanoma it was 103%; in the assay with SW-620 colon, 98.4%; with MCF7 breast it was 91.6%; in the assay with HCT-116 colon, 100%; in the assay with HCC-2998 colon, 102%. Moreover, the growth with KM12 colon is 101%.
Consider `CC1(C)CC[C@]2(CO)CC[C@]3(C)[C@H](CC[C@@H]4[C@@]5(C)CCCNC(C)(C)[C@@H]5CC[C@]43C)[C@H]2[C@H]1O`, for which the growth in the assay on T-47D breast is 88.8%; in the assay on MDA-MB-435 melanoma, 82.7%; with SW-620 colon, 54.2%; with MCF7 breast it was 55.2%; in the assay with HCT-116 colon, 50.2%; in the assay on HCC-2998 colon, 38.2%.
